D1 antagonist: antagonists of human D1 dopamine receptor; P21728; HEK293 TREx D1 cells, calcium flux, dopamine EC80; hits give low values; activity change, negative = inhibition, % at 10 µM; 360,000 tested, 3.2% active; in the data active = activity change below about -30%
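Calcium flux readout: force-coupled, inducible Hek293 Trex D1 line, cells induced overnight at 30 C with tetracycline, dye-loaded 30–90 min at RT. Antagonism scored against EC80 dopamine challenge given 180 s after compound.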
DRD3 agonist: activates the human D3 dopamine receptor | D3R DiscoveRx beta-arrestin cells, luminescence, 90 min | max activation, % | 410,000 tested, 0.58% active | AID 652048; in the data active = max activation above about 30%
Target sequence (P35462 whole entry, looked up): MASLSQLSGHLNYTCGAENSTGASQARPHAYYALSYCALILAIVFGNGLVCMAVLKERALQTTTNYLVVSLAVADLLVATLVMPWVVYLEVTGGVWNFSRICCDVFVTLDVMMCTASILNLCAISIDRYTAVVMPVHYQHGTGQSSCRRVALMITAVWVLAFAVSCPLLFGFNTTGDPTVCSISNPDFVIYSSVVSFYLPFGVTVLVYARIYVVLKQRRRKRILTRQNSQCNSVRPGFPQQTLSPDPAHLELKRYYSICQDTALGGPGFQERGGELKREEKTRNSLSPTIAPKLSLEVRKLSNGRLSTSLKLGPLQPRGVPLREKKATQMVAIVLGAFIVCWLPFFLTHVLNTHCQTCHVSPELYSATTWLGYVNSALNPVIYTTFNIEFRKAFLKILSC
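Cells at 1500/well, incubated overnight, then treated with pinned compounds (dopamine as control) for 90 min at 37 degrees C. DiscoveRx reagent added for 30 - 60 minutes at room temperature; luminescence read.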
D1 ag: activates the human D1 dopamine receptor; 360,000 tested, 1% active; P21728; activation, % at 2 µM; HEK293 T-REx D1 cells, calcium flux, agonist mode; in the data active = activation above about 30%
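Agonism was scored from calcium flux recorded over 180 s (1 read/s) after pintool compound addition, following a 10-cycle baseline. Cells were inducible force-coupled HEK293 TREx D1, plated overnight at 30 C and loaded with no-wash calcium dye.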
D1 PAM: potentiators of human D1 dopamine receptor; P21728; HEK293 TREx D1 cells, calcium flux, dopamine EC20 potentiation; potentiation, % at 10 µM; 360,000 tested, 0.036% active; in the data active = potentiation above about 30%
ERG Ets-DNA blk: inhibitors of human ERG Ets domain-DNA interaction; P11308; fluorescence polarization, His-ERG Ets domain / labelled DNA; Potency, µM (titrated, usually from 76.9 µM), hits mostly inhibitors; 370,000 tested, 0.028% active; AID 624246; active = well fitted inhibition curve with a large enough effect in the polarisation, with a control signal flat; the % refers to the polarisation;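 note: polarization taken with two DNA probes labelled with fluorescein and Texas red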
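His-tagged ERG Ets domain (1 uM in the protein solution; 300mM KCl, 50mM Tris-HCl, 1mM EDTA, 1mM DTT, pH 7.5) received compound, then a probe mix of 5 nM fluorescein-DNA and 100nM Texas-615-DNA. Fluorescence polarization was read for both dyes.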
D3 antag: antagonists of human D3 dopamine receptor; D3R cells, DiscoveRx beta-arrestin luminescence, antagonist mode; hits give low values; max response, negative = inhibition, %; AID 652054; 360,000 tested, 2.5% active; P35462; in the data active = max response below about -50%
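Cells expressing the human receptor were seeded at 1500 cells/well, incubated overnight at 37 degrees C in 5% CO2, then exposed to library compounds with dopamine controls for 90 minutes at 37 degrees C before luminescent detection.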
Large screens that a line does not name were inactive. Rows were chosen to be rich in hits. Some 6.1% of all compounds tested hit in one or more screens of this group.

Cc1ccccc1N1C(S)=C(C#N)C(=O)NC1c1cccs1 (stereo not drawn)	D3 antag -73
O=C(CNS(=O)(=O)c1ccc(F)cc1)Nc1ccc(C(F)(F)F)cc1	none
COc1ccccc1NC(=O)CNC(=O)Cn1c(C)cc2ccccc2c1=O	D1 antagonist -65
Cc1cccc(NC(=O)C(=O)NCCCc2ccccc2)c1	none (no result: DRD3 agonist, ERG Ets-DNA blk, D3 antag)
COC(=O)C1CCN(C(c2cc(OC)c(OC)c(OC)c2)c2sc3nc(C)nn3c2O)CC1 (stereo not drawn)	none
CCOc1ccccc1N(CC(=O)O)S(=O)(=O)c1ccccc1	none
O=C(CCNS(=O)(=O)c1ccccc1)OCC(=O)c1ccc(F)cc1	D1 antagonist -40
Cc1nc2ccccc2n1CC(=O)NCc1ccccc1	D3 antag -50
O=C(CNCC1CCCCC1)Nc1ccc(OC(F)(F)F)cc1	D1 antagonist -42.4, D1 ag 93.1
CCOC(=O)C(Cc1ccc(O)cc1)NC(=O)CCc1c[nH]c2ccccc12 (stereo not drawn)	D1 ag 37.4
COc1ccc(/C(C)=N/Nc2nc(C)cc(-c3ccccc3)n2)cc1	DRD3 agonist 48.2 (no result: D1 antagonist, D1 ag, D1 PAM)
CCN(CC)c1ccc(/C=C2\C(=N)N3N=C(CC(=O)N4CCOCC4)SC3=NC2=O)cc1	D1 ag 115.3
CC(Oc1ccc(Cl)cc1)C(=O)Nc1ccccc1N1CCOCC1 (stereo not drawn)	none (no result: D1 antagonist, D1 ag, D1 PAM)
COc1ccc(Nc2cc(C(=O)NC3CCCC3)c3ccccc3n2)cc1	none (no result: D3 antag)
C/C(=N\NC(=O)c1cc(C)oc1C)c1ccc2ccccc2c1	D1 antagonist -42
Fc1ccccc1C1c2cccn2CCN1C(=S)Nc1ccc(Br)cc1 (stereo not drawn)	D3 antag -64
Cc1ccc(NC(=O)COC(=O)CSC(=S)N2CCOCC2)cc1	none
O=C(NCc1ccc(F)cc1)C1CCCN1S(=O)(=O)c1ccc(F)cc1 (stereo not drawn)	none (no result: D1 antagonist, D1 ag, D1 PAM, ERG Ets-DNA blk)
Nc1c2c(nc3ccc(Br)cc13)N(Cc1ccccc1)CC2	D3 antag -59
Cc1c(/C=C(\C#N)C(=O)Nc2cccc(Cl)c2)c2ccccc2n1Cc1ccccc1	D1 ag 32 (no result: D3 antag)
COc1cc(/C=N/NC(=O)c2cc(-c3cccc(Br)c3)nc3ccccc23)cc(OC)c1O	DRD3 agonist 32 (no result: D1 antagonist, D1 ag, D1 PAM)
CN(CC(=O)O)c1ccc(S(=O)(=O)N2CCOCC2)cc1[N+](=O)[O-]	none
CCCCn1c(=N)n(CC(O)COc2ccccc2)c2ccccc21 (stereo not drawn)	none
OC1(c2ccccc2)CC(c2ccccc2)c2ccccc2O1 (stereo not drawn)	DRD3 agonist 73 (no result: D1 antagonist, D1 ag, D1 PAM)
O=C(NCc1ccco1)C(c1ccccc1)N(C(=O)Cc1cccs1)c1ccccc1 (stereo not drawn)	none
COc1ccc(NC(=O)COc2cc(O)c3c(c2)OC(C)(C)CC3=O)cc1	none
Cc1cc(C)nc(Sc2c(F)c(F)c(C(F)(F)F)c(F)c2F)n1	none
CCOCCCNC(=O)CCCn1nc(C)n2c(cc3sccc32)c1=O	D1 antagonist -39
CCOC(=O)N1CCN(c2cc(=O)n(Cc3ccc(F)cc3)c(=O)[nH]2)CC1	D1 antagonist -37
O=C(NCCCn1ccnc1)c1ccc(-c2ccccc2)cc1	none
Clc1ccc2c(N/N=C/c3ccc(Br)cc3)ccnc2c1	D1 antagonist -43
Cc1ccc(N(C)S(=O)(=O)c2ccc(-c3ccc(=O)[nH]n3)s2)cc1C	none
Cc1cc(Cl)c(OCCCNCc2ccccc2)c(Br)c1	D1 ag 32, D3 antag -62
C[C@H]1CN([C@@H](C)CO)C(=O)c2cccc(NC(=O)Nc3ccc(C(F)(F)F)cc3)c2O[C@H]1CN(C)C	none (no result: D1 antagonist, D1 ag, D1 PAM)
